Columns and labels:
Experiment in all cases: PBM binding z-score (relative to random genomic background probes); higher = stronger binding; sequences stand for … in GC…GCGATTGACAGCGTAGAATGAAGG
[1] = system: FXR:RXRa (NR concentration 270 nM, RXRa partner concentration 90 nM)
Summary of the method: (§1)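 Each nuclear receptor dimer, without ligand, was incubated for 1 h on custom Agilent 4×180K protein-binding microarrays. Binding was detected with antibodies against each partner (one per run), and scanned fluorescence was regression-normalized. The binding z-scores are referenced to random human genomic background probes.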

[2] = system: LXRa:RXRa (NR concentration 270 nM, RXRa partner concentration 90 nM)
Summary of the method: as §1

[3] = system: LXRa homodimer (NR concentration 270 nM)
Summary of the method: as §1

[4] = system: LXRb:RXRa (NR concentration 270 nM, RXRa partner concentration 90 nM)
Summary of the method: as §1

[5] = system: LXRb homodimer (NR concentration 270 nM)
Summary of the method: as §1

[6] = system: PPARa:RXRa (NR concentration 270 nM, RXRa partner concentration 90 nM)
Summary of the method: as §1

[7] = system: PPARg:RXRa (NR concentration 180 nM, RXRa partner concentration 90 nM)
Summary of the method: as §1

[8] = system: PPARg:RXRa 270nM:90nM, anti-RXR (NR concentration 270 nM, RXRa partner concentration 90 nM)
Summary of the method: as §1

[9] = system: PPARg:RXRa 30nM:10nM, anti-RXR (NR concentration 30 nM, RXRa partner concentration 10 nM)
Summary of the method: as §1

[10] = system: PPARg:RXRa 90nM:30nM, anti-RXR (NR concentration 90 nM, RXRa partner concentration 30 nM)
Summary of the method: as §1

[11] = system: PPARg:RXRa DBDmut IVT, anti-RXR (DBD mutation: RXRa K156A/R161A, NR concentration 270 nM, RXRa partner concentration 90 nM)
Summary of the method: as §1

[12] = system: PPARg:RXRa IVT, anti-PPARg (NR concentration 270 nM, RXRa partner concentration 90 nM)
Summary of the method: as §1

[13] = system: PPARg DBDmut:RXRa IVT, anti-PPARg (DBD mutation: PPARg1 K132A/R137A, NR concentration 270 nM, RXRa partner concentration 90 nM)
Summary of the method: as §1

[14] = system: PPARg DBDmut IVT, anti-PPARg (DBD mutation: PPARg1 K132A/R137A, NR concentration 270 nM)
Summary of the method: as §1

[15] = system: PPARg homodimer (NR concentration 180 nM)
Summary of the method: as §1

[16] = system: PXR:RXRa (NR concentration 270 nM, RXRa partner concentration 90 nM)
Summary of the method: as §1

[17] = system: PXR homodimer (NR concentration 270 nM)
Summary of the method: as §1

[18] = system: RARa:RXR (NR concentration 270 nM, RXRa partner concentration 90 nM)
Summary of the method: as §1

[19] = system: RARa homodimer (NR concentration 270 nM)
Summary of the method: as §1

[20] = system: RARb:RXRa (NR concentration 270 nM, RXRa partner concentration 90 nM)
Summary of the method: as §1

Sequence | PBM binding z-score [1] | PBM binding z-score [2] | PBM binding z-score [3] | PBM binding z-score [4] | PBM binding z-score [5] | PBM binding z-score [6] | PBM binding z-score [7] | PBM binding z-score [8] | PBM binding z-score [9] | PBM binding z-score [10] | PBM binding z-score [11] | PBM binding z-score [12] | PBM binding z-score [13] | PBM binding z-score [14] | PBM binding z-score [15] | PBM binding z-score [16] | PBM binding z-score [17] | PBM binding z-score [18] | PBM binding z-score [19] | PBM binding z-score [20]
CACACTAGGTCACCGGAAGGTCAAAGTCCGCATG | 6.4 | 6.18 | 6.43 | 5.72 | 2.16 | 6.24 | 8.71 | 7.07 | 4.59 | 6.32 | 7.26 | 8.19 | 3.49 | 0.952 | 7.05 | 6.16 | 2.43 | 7.66 | 2.69 | 5.52
CCTACTGGGCCAAAGATCATTGATTCCAATGCTC | -0.285 | -0.527 | -0.374 | -0.317 | -0.68 | 3.5 | 6.88 | 7.31 | 6.04 | 7.74 | 4.33 | 4.24 | -0.277 | 0.286 | 0.269 | -0.408 | -0.738 | -0.185 | -0.399 | -0.0314
CCAGACAGGTGATAGGTAACTCAGTCTGGTACGC | -0.225 | -0.0796 | -0.151 | -0.0572 | -0.589 | 0.765 | 1.82 | 2.56 | 0.858 | 1.92 | 0.575 | 0.559 | -0.871 | 0.0703 | 0.624 | -0.293 | -0.225 | 0.152 | 0.246 | 0.0928
CGAACTAGGTCATTGACAGGACAGTAAATAGTAA | 4.05 | 2.93 | 0.467 | 2.31 | -0.338 | 4.66 | 7.77 | 6.44 | 3.43 | 5.8 | 8.11 | 7.89 | 2.15 | 1.51 | 1.72 | 1.89 | 0.641 | 2.43 | -0.0635 | 3.81
ATCTCTAGGTAAAGTTGAGTGAAAGATCGATAGA | 0.674 | 0.644 | -0.0419 | 0.163 | 0.646 | 0.992 | 1.37 | 2.56 | 1.23 | 2.07 | 2.32 | 2.1 | 0.815 | 1.27 | 0.789 | -0.222 | 0.345 | 0.0645 | 0.741 | 0.652
ATATGTAGGTTAGCTGGGGTTATTCAGACTAGGC | 1.74 | 3.29 | 0.848 | 2.56 | 1.44 | 3.94 | 4.22 | 3.82 | 1.45 | 2.9 | 6.78 | 6.18 | 3.12 | 2.79 | 1.88 | 4.02 | 0.969 | 3.11 | 1.26 | 1.38
ATCTCTAGGTAAAAGTTCATTGAATCCCGAGGAT | 2.13 | 3.38 | 4.04 | 2.13 | 1.06 | 4.7 | 8.45 | 7.53 | 7.5 | 8.69 | 1.93 | 3.85 | 1.8 | 0.918 | 1.37 | 3.67 | 3.67 | 2.6 | 0.624 | 2.84
CGTCCAAGGTCAATGCTACGTCAGTGAAAGCATT | 6.6 | 4.58 | 0.394 | 3.37 | 0.412 | 4.89 | 3.32 | 4.18 | 1.44 | 3.3 | 3.21 | 3.16 | 1.41 | -0.403 | 2.71 | 3.7 | 0.586 | 3.85 | 0.867 | 4.96
GCAGACAGGTGAAACGCAGGTAGCTCAGGGTGGC | -0.298 | -0.318 | -0.974 | -0.61 | -1.08 | 0.412 | 0.213 | -0.178 | -0.645 | -0.382 | 1.07 | 0.347 | -0.762 | -0.471 | -0.599 | -0.573 | -0.785 | -0.358 | -0.976 | 0.536

From the supplement of paper PMC6555819
